ChEMBL document CHEMBL3433997, “St. Jude Leishmania screening dataset” (2016)

Experiments:
Format in all cases: functional
[1] = target: Solute carrier family 2, facilitated glucose transporter member 1 (Homo sapiens) (UniProt P11166); assay: ST_JUDE_LEISH: Cytotoxicity at 2uM final concentration against transgenic Leishmania Mexicana promastigotes LmGLUT1 that are glucose transport deficient and complemented with the human glucose transporter GLUT1. Activity is measured by DNA content using SYBR green in vitro
[2] = target: Hexose transporter 1 (Plasmodium falciparum) (UniProt O97467); assay: ST_JUDE_LEISH: Cytotoxicity at 2uM final concentration against transgenic Leishmania Mexicana promastigotes LmPfHT that are glucose transport deficient and complemented with the Plasmodium falciparum hexose transporter. Activity is measured by DNA content using SYBR green in vitro
[3] = target: Glucose transporter (Leishmania mexicana) (UniProt O61059); assay: ST_JUDE_LEISH: Cytotoxicity at 2uM final concentration against transgenic Leishmania Mexicana promastigotes LmGT2 that are glucose transport deficient and complemented with the L. Mexicana glucose transporter 2. Activity is measured by DNA content using SYBR green in vitro

Sequence of Solute carrier family 2, facilitated glucose transporter member 1 (Homo sapiens) (P11166 whole entry): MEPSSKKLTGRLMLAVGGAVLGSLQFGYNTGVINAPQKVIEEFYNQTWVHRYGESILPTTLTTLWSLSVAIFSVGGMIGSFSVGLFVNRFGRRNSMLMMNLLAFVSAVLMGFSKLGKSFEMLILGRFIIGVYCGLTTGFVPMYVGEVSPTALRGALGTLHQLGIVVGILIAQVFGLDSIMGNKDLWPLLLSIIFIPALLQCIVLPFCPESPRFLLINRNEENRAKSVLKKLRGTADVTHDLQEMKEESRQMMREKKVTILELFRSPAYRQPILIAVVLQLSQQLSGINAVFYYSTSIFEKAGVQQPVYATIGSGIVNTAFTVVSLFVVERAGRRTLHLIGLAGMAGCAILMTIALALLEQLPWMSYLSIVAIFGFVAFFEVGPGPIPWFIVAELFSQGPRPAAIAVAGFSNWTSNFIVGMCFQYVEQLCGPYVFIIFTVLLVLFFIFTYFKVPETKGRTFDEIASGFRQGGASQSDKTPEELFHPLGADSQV

Compound | inhibition [1] [%] | inhibition [2] [%] | inhibition [3] [%]
N#Cc1ccc(N2CCN(Cc3cccc(-c4cccc(-c5nc6cc(F)ccc6[nH]5)c4)c3)CC2)nc1 | 3.5 | 5.99 | 3.65
COc1cc2c(cc1OC)C(C(=O)Nc1cc(OC)c(OC)c(OC)c1)C(c1ccc(SC)cc1)N(C)C2=O (stereo unspecified) | 1.51 | 0.98 | 2.73
CN1CCN(Cc2ccc(-c3ccc4c(Nc5ccc(F)cc5Cl)ccnc4c3)o2)CC1 | 0.53 | 0.83 | 1.39
CCCCCN1CCCC(CNS(=O)(=O)c2cccc(C(=O)Nc3ccc(C(F)(F)F)cc3)c2)C1 (stereo unspecified) | 0.67 | -0.91 | -0.09
CCCCCCN1CCCN(Cc2cccc(C(=O)Nc3ccc(C(C)(C)C)cc3)c2)CC1 | 1.39 | 0.8 | 0.65
COc1cccc(-c2ccc3c(-c4cccc(NC(C)=O)c4)cnc(N)c3c2)c1 | 5.41 | 4.32 | 3.78
COc1ccc2nccc([C@@H](O)CN3CCC(NCc4cc5oc(=O)[nH]c5cc4F)CC3)c2c1 | 0.09 | 0.65 | 2.44
CCCCn1c(=N)c(C(=O)NCc2cccnc2)cc2c(=O)n3cccc(C)c3nc21 | 4.38 | 5.85 | 2.74
COC(=O)c1cc(C(O)CNC(C)CCCc2ccccc2)ccc1O (stereo unspecified) | 0.96 | -0.05 | -0.85
Cc1cc(N(CCN2CCCCC2)CCN2CCCCC2)nc(Nc2ccc(Cl)cc2)n1 | 3.2 | 1.3 | 2.83
COc1cc2nc(Nc3ccc4c(c3)OCCO4)nc(N)c2cc1OC | -0.32 | -0.78 | 1.75
CCOc1cccc(C(=O)Nc2nonc2-c2ccc(OC)c(OC)c2)c1 | 10.3 | 9.2 | 7.57
